{"source": "PubChem BioAssay (NCATS)", "note": "Some of the results follow. Entries that show only a call come without a potency. Inconclusive results are not listed. A number with no mark means an inactive call. The source made the active and inactive calls. The call rests on the fitted dose curve; in most records, active means well fitted inhibition curve with a large enough effect; inconclusive means small, poorly fitted or top-dose-only effect, or effect the other way; inactive means no such curve, though single readings can be large or run the other way. Potency means the concentration at half of the fitted maximal effect.", "data": [{"assay": "qHTS Assay for Inhibitors of Fructose-1,6-bisphosphate Aldolase from Giardia Lamblia: Giardia lamblia growth inhibition (AID 2785);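 further: trophozoites exposed to compound for 48 h at 37 °C; nearly all actives have a fitted effect of over 70% in size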", "conditions": "Giardia lamblia trophozoite growth inhibition; series mostly up to 57.5 µM", "excerpt": "NIH Chemical Genomics Center [NCGC]\nNIH Molecular Libraries Probe Production centers Network [MLPCN]\nAssay Provider: Osnat Herzberg, University of Maryland\nThe objective of this project is to obtain compounds that inhibit Giardia lamblia growth. G. lamblia is a human pathogen which afflicts impoverished nations; it is the most common cause of outbreaks of diarrhea in the United States. During the course of our study of potential drug targets in Giardia, we have identified the Class II (Zn2+ functions in electrophilic catalysis) fructose-1,6-bisphosphate aldolase (FBPA) as an excellent candidate for drug targeting. FBPA is a key glycolytic pathway enzyme, essential for G. lamblia survival. The human FBPA belongs to the Class I aldolases, which have a different substrate binding site structure and a radically different catalytic mechanism (employing a lysine-Schiff base intermediate). Therefore, affinity-based or mechanism-based inhibitors of the Giardia FBPA are expected not to interfere with the catalytic function of the human FBPA.\nA glyceraldehyde-3-phosphate dehydrogenase/triose phosphate isomerase/NAD/arsenate coupled assay was adapted to the 1536-well HTP format for use in the primary screen. This was done by coupling it to a diaphorase/resazurin/resorufin reaction that can be monitored by fluorescence (excitation, 544 nm; emission, 590 nm). Compounds identified in this screen will be further evaluated by coupling the glycerol-3-phosphate/triose phosphate isomerase/NADH assay to a phenazine methosulfate/tetranitroblue tetrazolium color reaction. False positives due to the dehydrogenases and diaphorase inhibition will be eliminated, and selectivity assay will triage inhibitors of mammalian triose phosphate isomerase and the Class I FBPA. G. lamblia FBPA inhibitors identified by the in vitro analyses will be examined for growth inhibition of Giardia trophozoites, and for cytotoxicity in human cells.\nThis assay addresses whether hits in the primary screen can inhibit growth of giardia lamblia trophozoites.\nTrophozoites of the G. lamblia isolate WB (33) were grown at pH 7.0 in modified TYI-S-33 medium. Detachment of trophozoites for preparation of inocula was achieved by chilling the cultures on ice for 20 min.\n2uL/well media was dispensed per well into 1536-well white solid-bottom plates using a Multidrop Combi dispenser (Thermo Scientific). Subsequently, 23 nL/well compound solutions or DMSO controls were dispensed to the assay plates containing media via a pintool workstation (Kalypsys, San Diego) to avoid the potential contamination to the compound source plates. Unless otherwise noted, Giardia trophozoids suspended in media were dispensed as 100 cells/well in 4uL volumes. The plates were covered with plastic low-evaporation lids, individually sealed in Type A Bio-Bags and incubated at 37C for 48 hours. Following incubation, 4uL/well of ATPlite reagent was dispensed with a Multidrop Combi dispenser. The assay plates were briefly centrifuged at 1000 RPM and luminescence signal was detected on a ViewLux plate reader (PerkinElmer) after 20 min incubation at room temperature.\nKeywords: Fructose-bisphosphate aldolase, FBPA , Giardia lamblia , Giardia, HTS, Inhibitors", "values": [{"smiles": "CCN(CC(=O)Nc1ccc(S(=O)(=O)N2CCCC2)cc1)CC(=O)Nc1cccc(OC)c1", "Potency": "inactive"}, {"smiles": "COc1ccc(OC)c(Nc2nc(-c3ccc(O)c(O)c3)cs2)c1", "activity change, negative = inhibition": "-10.8% [at 10.4 µM]"}, {"smiles": "C=CCc1cc(C)ccc1OCCCn1ccnc1", "activity change, negative = inhibition": "5.83% [at 10.4 µM]"}, {"smiles": "CN1C(=O)/C(=C\\c2ccc(-c3ccccc3)o2)SC1=S", "Potency": "inactive"}, {"smiles": "COc1cc(CN2CCN(Cc3ccc(C)cc3)CC2)c([N+](=O)[O-])cc1OC", "Potency": "inactive"}, {"smiles": "Cc1nnc(N/N=C/c2ccccn2)[nH]c1=O", "Potency": "25.1 µM (active)"}, {"smiles": "C=CCNC(=S)/N=c1/ccccn1Cc1ccccc1", "activity change, negative = inhibition": "3.99% [at 10.4 µM]"}, {"smiles": "Cc1csc(NC(=O)CN2CCCCCC2)n1", "activity change, negative = inhibition": "1.38% [at 10.4 µM]"}, {"smiles": "O=C1CCCN1CCCNC(=S)Nc1ccc(F)c(Cl)c1", "Potency": "inactive"}, {"smiles": "Cc1nc(N2CCOCC2)sc1C(=O)NN", "Potency": "inactive"}, {"smiles": "CC(=O)NC1CCN(CC(=O)Nc2nccs2)CC1", "activity change, negative = inhibition": "-10.3% [at 10.4 µM]"}, {"smiles": "Cn1nnc(NC(=S)NC(=O)c2ccccc2)n1", "Potency": "inactive"}, {"smiles": "O=[N+]([O-])c1cc([N+](=O)[O-])c2cccnc2c1O", "Potency": "inactive"}, {"smiles": "CN(C)CCOc1ccc(Cl)cc1C(C)(C)C", "activity change, negative = inhibition": "-6.56% [at 10.4 µM]"}, {"smiles": "COCCN(C(=S)Nc1ccccc1OC)C1CCN(C(C)C)CC1", "Potency": "inactive"}, {"smiles": "CCN(CC(=O)NC(=O)NCc1ccccc1)Cc1nc2ccccc2c(=O)[nH]1", "Potency": "inactive"}, {"smiles": "C=C(C)CNC(=S)N/N=C/c1ccccc1OCC(=O)O", "Potency": "inactive"}, {"smiles": "CN1CCN(CCCCOc2ccccc2-c2ccccc2)CC1", "Potency": "inactive"}, {"smiles": "CC(C)(c1ccccc1)c1ccc(OCCN2CCCC2)cc1", "Potency": "inactive"}, {"smiles": "COc1ccccc1CN1CCN(Cc2cc(OC)c(OC)cc2OC)CC1", "Potency": "inactive"}, {"smiles": "Cc1cc(C)c2c(=O)[nH]c(SCC(=O)Nc3ccc(Br)cc3)nc2n1", "Potency": "inactive"}, {"smiles": "Cn1c(=O)[nH]c(=O)c2c1[nH]c(=S)n2Cc1ccccc1", "activity change, negative = inhibition": "4.88% [at 10.4 µM]"}, {"smiles": "Cc1cnc(NC(=O)c2ccccn2)s1", "activity change, negative = inhibition": "-23.9% [at 10.4 µM]"}, {"smiles": "O=C(Nc1ccccc1Cl)O/N=C(/c1ccccc1)c1ccccn1", "Potency": "22.4 µM (active)"}, {"smiles": "O=S(=O)(c1ccc(NC(=S)NN=C(C2CC2)C2CC2)cc1)N1CCOCC1", "activity change, negative = inhibition": "-9.73% [at 10.4 µM]"}, {"smiles": "O=c1nc(N/N=C/c2ccco2)cn[nH]1", "Potency": "inactive"}, {"smiles": "Clc1cccc(CN2COc3c(cc(Cl)c4cccnc34)C2)c1", "Potency": "inactive"}, {"smiles": "COc1ccc(Cl)cc1C(=O)NNC(=O)c1nc2nc(C)cc(C)n2n1", "Potency": "inactive"}, {"smiles": "COc1ccc(C(=O)NC(=S)N2CCCCC2c2cccnc2)cc1OC", "note": "(stereo not given)", "Potency": "inactive"}, {"smiles": "Cc1ccc(OCCCCc2c(C)n[nH]c2C)cc1", "activity change, negative = inhibition": "7.15% [at 10.4 µM]"}, {"smiles": "Cc1cccc(C)c1OCCN1CCOCC1", "activity change, negative = inhibition": "14.9% [at 10.4 µM]"}, {"smiles": "O=C(NC(=S)Nc1ncccn1)c1ccccc1Br", "Potency": "inactive"}, {"smiles": "COC(=O)CC1=NN(c2nc(C)cc(C)n2)C(=O)C1", "Potency": "inactive"}, {"smiles": "CSc1n[nH]c(=S)n1N", "Potency": "inactive"}, {"smiles": "CN1CCCc2cc(C#N)c(=O)[nH]c21", "Potency": "inactive"}, {"smiles": "CNC(=S)N/N=C/c1ccc(N2CCOCC2)s1", "activity change, negative = inhibition": "-8.92% [at 10.4 µM]"}, {"smiles": "Cc1nc2ccc(NC(=S)N3CCC(C)CC3)cc2nc1C", "Potency": "inactive"}, {"smiles": "COc1ccc(CN2CCN(Cc3ccc(OC)c(OC)c3OC)CC2)cc1", "activity change, negative = inhibition": "6.68% [at 10.4 µM]"}, {"smiles": "Cc1cccc(-c2nnc(SCC(=O)O)n2Cc2ccccc2)c1", "activity change, negative = inhibition": "6.79% [at 10.4 µM]"}, {"smiles": "COc1ccc(N=Nc2c(-c3ccc(OC)cc3)[nH]oc2=O)cc1", "Potency": "inactive"}]}]}
